Assay in all cases: qHTS profiling for inhibitors of Plasmodium falciparum proliferation (AID 504749); further: nearly all actives have a fitted effect of over 60% in size
Details in all cases: P. falciparum in erythrocytes, SYBR Green DNA, 72 h; series mostly up to 28.7 µM
In general terms: In qHTS, concentration-response curves come from the screen itself.

Assay [1] deals with AA1029. In outline:
(§1)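 Quantitative HTS: compounds pinned into medium, infected erythrocytes added (0.3% parasitemia, 2.5% hematocrit), 72 h culture at 37 C under 5% CO2. Saponin/Triton lysis with SYBR Green I, overnight RT, then fluorescence read.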

Assay [2] deals with AS120. A digest of the protocol: as §1
Assay [3] has as its system ATS189. In outline:
as §1

Assay [4] relates to ATS95. In outline: as §1
Assay [5] relates to C2A. A digest of the protocol:
as §1

The test system of assay [6] is CP185. A digest of the protocol:
as §1

The subject of assay [7] is CP191. In outline:
as §1

The test system of assay [8] is CP192. In outline: as §1
In assay [9] the test system is CP194. A digest of the protocol: as §1
In assay [10] the test system is CP201. A digest of the protocol:
as §1

SMILES strings stand for the structures. Results filed as inconclusive are left out. Active and inactive are the calls of the source. The call rests on the fitted dose curve; in most records, active means well fitted inhibition curve with a large enough effect; inconclusive means small, poorly fitted or top-dose-only effect; inactive means flat fitted curve, though single readings scatter. Where a SMILES comes first, the peptide text is derived from it. [ ]: non-standard residue; d: D form. pGlu = O=C1CC[C@@H](C(=O)O)N1; Thz = O=C(O)[C@@H]1CSCN1
Potency means the concentration at half of the fitted maximal effect.

Take `CC1(C)C[C@@H]1C(=O)N/C(=C\CCCCSC[C@H](N)C(=O)O)C(=O)O`: the Potency result in assay [1], in assay [2], in assay [3], in assay [4], in [5] and in assay [6] was “inactive” in each case. Further, the Potency result in assay [7], in [8], in assay [9] and in assay [10] was “inactive” in each case.
As to `COc1ccc(/C=C/C(=O)Nc2ccccc2C(=O)O)cc1OC`, the Potency result in [1], in assay [2], in [3], in assay [4], in assay [5] and in assay [6] was “inactive” throughout. The Potency entry in [7], in assay [8], in assay [9] and in [10] was “inactive” throughout.
`CC1OC1P(=O)(O)O` (configuration not stated): the Potency result in assay [1], in assay [2], in [3], in [4], in assay [5] and in assay [6] was “inactive” each time. The Potency result in assay [7], in assay [8], in assay [9] and in assay [10] was “inactive” throughout.
With `[O-][n+]1ccccc1SSc1cccc[n+]1[O-]`, the Potency is 0.891 µM (active) in assay [1]; 0.891 µM (active) in assay [2]; 1.12 µM (active) in [3]; 0.891 µM (active) in assay [4]; 0.891 µM (active) in assay [5]; 1.12 µM (active) in assay [6]. Besides, the Potency in [7] was 1.26 µM (active); in [8], 1.35 µM (active); in [9], 1.07 µM (active); in [10], 1.9 µM (active).
With `O=C(CCN1CCN(CCO)CC1)N1c2ccccc2Sc2ccc(C(F)(F)F)cc21`, the Potency entry in [1], in [4], in assay [8] and in assay [10] was “inactive” in each case. In addition, the Potency was 14.1 µM (active) in assay [2], 11.2 µM (active) in assay [3] and 4.47 µM (active) in assay [7].
`CN1[C@@H]2CC[C@H]1CC(OC(c1ccccc1)c1ccccc1)C2` (some centres not stated): the Potency in assay [2] is 12.6 µM (active); in assay [4], 12.6 µM (active); in assay [7], 8.91 µM (active). Besides, the Potency entry in [5] and in assay [8] was “inactive” in each case.
For the compound `C[S+](CC[C@H](N)C(=O)O)C[C@H]1O[C@@H](n2cnc3c(N)ncnc32)[C@H](O)[C@@H]1O` (some centres not stated), the Potency result in assay [2], in assay [5], in assay [8], in [9] and in [10] was “inactive” in each case.
`C=CC(N)CCC(=O)O` (configuration not stated): the Potency result in [1], in [2], in [3], in assay [4], in assay [5] and in assay [6] was “inactive” throughout. Further, the Potency result in assay [7], in [8], in assay [9] and in assay [10] was “inactive” each time.
In the case of `COc1ccc(-c2cc(=S)ss2)cc1`, the Potency entry in assay [1], in assay [2], in assay [3], in assay [4], in assay [5] and in assay [6] was “inactive” throughout. The Potency result in [7], in assay [8], in assay [9] and in assay [10] was “inactive” in each case.
For the compound `COc1cc(/C=C/C(=O)N2CCN(CC(=O)N3CCCC3)CC2)cc(OC)c1OC`, the Potency entry in assay [1], in [3], in assay [4], in assay [5], in assay [6] and in assay [7] was “inactive” each time. The Potency result in assay [8], in [9] and in assay [10] was “inactive” each time.
On to `c1ccc2sc(SN3CCOCC3)nc2c1`, for which the Potency result in assay [1], in [3], in assay [4], in [5], in assay [6] and in assay [7] was “inactive” throughout. Further, the Potency entry in assay [8], in [9] and in [10] was “inactive” throughout.
Consider `CC(=O)[C@]1(O)Cc2c(O)c3c(c(O)c2[C@@H](O[C@H]2C[C@H](N)[C@H](O)[C@H](C)O2)C1)C(=O)c1c(O)cccc1C3=O`, for which the Potency is 7.08 µM (active) in [1]; 7.94 µM (active) in assay [2]; 10 µM (active) in assay [3]; 7.08 µM (active) in assay [4]; 6.31 µM (active) in assay [7]; 13.5 µM (active) in assay [8]. In [9], the Potency was 13.5 µM (active).
For the compound `Nc1ccc(O)c(C(=O)O)c1`, the Potency entry in assay [1], in assay [2], in [3], in [4], in assay [5] and in [6] was “inactive” in each case. The Potency entry in assay [7], in [8], in [9] and in assay [10] was “inactive” throughout.
For `Cc1nc2ccccc2n1Cc1ccc(Cl)cc1`, the Potency result in assay [4], in [5], in assay [6] and in assay [8] was “inactive” in each case.
On to `O=C(/C=C/c1ccccc1)NCCO`, for which the Potency result in [1], in [2], in assay [3], in assay [4], in [5] and in assay [6] was “inactive” throughout. The Potency entry in [7], in assay [8], in [9] and in [10] was “inactive” throughout.
`Cc1cc(O)c2ccccc2c1O`: the Potency result in assay [1], in assay [2], in assay [3], in assay [4], in assay [5] and in assay [6] was “inactive” in each case. Moreover, the Potency entry in assay [7], in assay [8], in assay [9] and in assay [10] was “inactive” in each case.
As to `Nc1c(CC(=O)O)cccc1C(=O)c1ccc(Br)cc1`, the Potency result in [1], in [2], in assay [3], in assay [4], in assay [5] and in assay [6] was “inactive” in each case. The Potency result in assay [7], in [8], in assay [9] and in [10] was “inactive” in each case.
For the compound `COC(=O)C1=C(C)NC(C)=C(C(=O)OCC(C)C)C1c1ccccc1[N+](=O)[O-]` (configuration not stated), the values for the Potency in [2] and in [7] were 10 µM (active) and 12.6 µM (active), respectively.
Consider `NC(=O)C(c1ccccc1)(c1ccccc1)[C@@H]1CCN(CCc2ccc3c(c2)CCO3)C1`, for which the Potency result in [3], in assay [5] and in assay [8] was “inactive” each time.
Turning to `CN1[C@@H](CC(=O)c2ccccc2)CCC[C@H]1C[C@H](O)c1ccccc1`, the Potency in [1] was 11.2 µM (active); in [2], 12.6 µM (active). The Potency result in assay [5] and in assay [10] was “inactive” in each case.
`O=c1[nH]c2ccccc2n1CCCN1CCN(C(c2ccccc2)c2ccccc2)CC1`: the Potency entry in assay [5] and in assay [10] was “inactive” each time.
For the compound `CN1[C@@H]2CC[C@H]1CC(OC(=O)C(CO)c1ccccc1)C2` (some centres not stated), the Potency result in assay [1], in assay [2], in assay [3], in [4], in assay [5] and in assay [6] was “inactive” throughout. Besides, the Potency entry in assay [7], in assay [8], in assay [9] and in [10] was “inactive” throughout.
As for `O=C(O)c1cc(O)c(O)c(O)c1`, the Potency result in [1], in assay [2], in assay [3], in assay [4], in [6] and in assay [8] was “inactive” each time. For the same compound, the Potency entry in assay [9] and in [10] was “inactive” throughout.
As to `O=C(O)c1ccccc1Nc1cccc(C(F)(F)F)c1`, the Potency entry in assay [1], in assay [2], in [3], in assay [4], in assay [5] and in assay [6] was “inactive” in each case. Also, the Potency result in assay [9] and in [10] was “inactive” throughout.
On to `COc1cc(CNC(=O)CCCC/C=C/C(C)C)ccc1O`, for which the Potency result in assay [1], in assay [2], in assay [3], in assay [4], in [5] and in [6] was “inactive” in each case. Further, the Potency result in assay [7], in [8], in [9] and in assay [10] was “inactive” each time.
For `N=c1ccn2c(n1)O[C@H]1[C@H](O)[C@@H](CO)O[C@H]12`, the Potency entry in [1], in assay [2], in [3], in assay [4], in [5] and in assay [6] was “inactive” in each case. Besides, the Potency entry in [7], in assay [8], in [9] and in assay [10] was “inactive” throughout.
In the case of `C=C(Nc1ccc(OCC)cc1)Nc1ccc(OCC)cc1`, the Potency entry in assay [1], in assay [2], in assay [3], in assay [4], in [5] and in assay [6] was “inactive” throughout. For the same compound, the Potency result in [7], in assay [8], in assay [9] and in assay [10] was “inactive” each time.
Regarding `Cc1[nH]cnc1CN1CCc2c(c3ccccc3n2C)C1=O`, the Potency entry in [1], in assay [2], in [3], in assay [4], in assay [5] and in assay [6] was “inactive” in each case. The Potency result in [7], in [8], in [9] and in assay [10] was “inactive” each time.
Consider `O=C1CC[C@@H](C(=O)N2CSC[C@H]2C(=O)O)N1` ([pGlu]-[Thz]-OH), for which the Potency entry in assay [1], in assay [2], in [3], in assay [4], in [5] and in assay [6] was “inactive” each time. Also, the Potency result in assay [7], in assay [8], in assay [9] and in [10] was “inactive” throughout.
With `CCCSc1ccc2nc(NC(=O)OC)[nH]c2c1`, the Potency entry in assay [1], in assay [2], in [3], in assay [4], in [5] and in assay [6] was “inactive” throughout. Moreover, the Potency result in [8] and in [10] was “inactive” each time.
Regarding `Oc1c(Br)cc(Br)c2cccnc12`, the Potency entry in assay [1], in [3], in [4], in assay [5], in assay [6] and in assay [7] was “inactive” in each case. Further, the Potency entry in assay [8], in [9] and in assay [10] was “inactive” each time.
In the case of `CCOc1ccc2nc(S(N)(=O)=O)sc2c1`, the Potency result in [1], in [2], in assay [3], in assay [5], in [6] and in assay [7] was “inactive” in each case. The Potency entry in assay [8], in assay [9] and in assay [10] was “inactive” each time.
As to `CCCCC[C@H](O)/C=C/[C@@H]1[C@@H](C/C=C\CCCC(=O)O)[C@@H](O)C[C@H]1O`, the Potency result in [1], in [2], in [3], in assay [4], in [5] and in [6] was “inactive” throughout. Further, the Potency entry in assay [7], in assay [8], in assay [9] and in [10] was “inactive” each time.
As for `CCCC(=O)OC[C@@H](OC(=O)CCC)[C@@H](OC(=O)CCC)[C@H](Cn1c2nc(=O)[nH]c(=O)c-2nc2cc(C)c(C)cc21)OC(=O)CCC`, the Potency result in assay [3], in assay [8], in [9] and in [10] was “inactive” throughout.
Regarding `CN(C)c1ccc(C(=C2C=CC(=[N+](C)C)C=C2)c2ccccc2)cc1`, the Potency in [1] is 8.91 µM (active); in assay [2], 11.2 µM (active); in assay [3], 7.94 µM (active); in [5], 12.6 µM (active); in assay [7] it was 7.94 µM (active). Further, the Potency result in [8] is “inactive”.
Regarding `CC1(C)[C@@H](O)CC[C@]2(C)[C@H]3C(=O)C=C4[C@@H]5C[C@@](C)(C(=O)O)CC[C@]5(C)CC[C@@]4(C)[C@]3(C)CC[C@@H]12`, the Potency entry in assay [1], in assay [2], in assay [3], in assay [4], in assay [5] and in assay [6] was “inactive” each time. In addition, the Potency entry in assay [7], in assay [8], in assay [9] and in assay [10] was “inactive” each time.
Consider `CC(N)C(=O)OC(C)(C)Cc1ccc(Cl)cc1` (configuration not stated), for which the Potency result in assay [5], in assay [7] and in assay [8] was “inactive” throughout.
On to `Clc1ccccc1-c1nc(-c2ccncc2)no1`, for which the Potency result in assay [1], in assay [3], in assay [4], in [5], in [6] and in assay [7] was “inactive” in each case. The Potency result in assay [8], in [9] and in [10] was “inactive” in each case.
For `COc1cc(/C=C/C(=O)CC(=O)/C=C/c2ccc(O)c(OC)c2)ccc1O`, the Potency in [5] is 10 µM (active).

The record behind these values is PubChem BioAssay (NCATS).
